# In PubChem BioAssay AID588358 (NMMLSC, 2011):
# Where “and” joins values, the source holds several entries; their conditions need not be identical. Equal values may be shown once. Among all 310,000 compounds or so, about 1,500 (0.48%) were called active. Many of the other results were omitted from the sample, so actives are more common in it than they were. Unmarked numbers belong to inactive results.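 Rule for the calls: active = binding more than 3 SD below its plate's average and above zero; inconclusive = below that plate limit but binding exactly zero; inactive = the rest.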
# Target: Desmoglein-3 (Homo sapiens) (UniProt P32926)
# Test: blockers of anti-DSG3 scFv binding – biochemical, bead-based, flow cytometry, scFv-GFP, primary screen (AID 588358);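 note: hits lower antibody fragment binding to DSG3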
# Conditions: DSG3-coupled beads, at 10 µM, hits give low values
# Desmoglein-3 (Homo sapiens), sequence (P32926 whole entry, looked up, the tested form may be a part): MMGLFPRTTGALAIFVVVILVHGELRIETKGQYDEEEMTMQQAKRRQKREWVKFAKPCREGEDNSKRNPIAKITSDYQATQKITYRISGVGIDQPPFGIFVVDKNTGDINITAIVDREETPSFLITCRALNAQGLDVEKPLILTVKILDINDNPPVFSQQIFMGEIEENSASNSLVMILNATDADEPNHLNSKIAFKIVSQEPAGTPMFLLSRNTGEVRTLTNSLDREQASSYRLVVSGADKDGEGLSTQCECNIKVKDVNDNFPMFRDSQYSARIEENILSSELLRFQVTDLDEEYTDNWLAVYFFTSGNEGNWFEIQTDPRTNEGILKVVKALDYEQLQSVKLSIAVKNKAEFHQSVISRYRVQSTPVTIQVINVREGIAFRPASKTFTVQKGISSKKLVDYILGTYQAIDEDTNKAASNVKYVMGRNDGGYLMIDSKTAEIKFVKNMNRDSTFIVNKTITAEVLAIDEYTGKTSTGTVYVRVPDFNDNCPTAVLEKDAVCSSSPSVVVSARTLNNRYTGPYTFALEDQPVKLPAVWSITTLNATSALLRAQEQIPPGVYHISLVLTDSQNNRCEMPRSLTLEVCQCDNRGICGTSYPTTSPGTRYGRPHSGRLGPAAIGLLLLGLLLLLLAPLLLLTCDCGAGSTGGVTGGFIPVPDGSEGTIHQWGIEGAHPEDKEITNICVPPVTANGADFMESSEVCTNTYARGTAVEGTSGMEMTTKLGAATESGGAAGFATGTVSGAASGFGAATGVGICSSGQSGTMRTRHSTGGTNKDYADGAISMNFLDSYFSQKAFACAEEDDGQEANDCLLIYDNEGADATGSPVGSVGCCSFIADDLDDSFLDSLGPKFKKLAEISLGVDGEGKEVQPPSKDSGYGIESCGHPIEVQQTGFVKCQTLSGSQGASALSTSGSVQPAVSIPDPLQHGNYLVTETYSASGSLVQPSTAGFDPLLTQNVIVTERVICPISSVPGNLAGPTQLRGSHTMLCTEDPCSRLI
row,Structure (SMILES),binding (percent of control)
1,CC1CCCN(S(=O)(=O)c2ccc(-c3ccc(=O)[nH]n3)o2)C1 (stereo not drawn),49% (active)
2,O=C(C1=C(O)C(=O)N(Cc2ccccc2)C1c1cccnc1)c1ccco1 (stereo not drawn),64.8% (active)
3,CCOC(=O)C(C(=O)c1ccccc1)C(c1ccccc1)c1nccc2ccccc12 (stereo not drawn),108%
4,CN(c1ccccc1)S(=O)(=O)c1ccc(C(=O)NCc2cccnc2)cc1,97.8%
5,O=C(O)C1CCCN1c1nc(Cl)ccc1[N+](=O)[O-] (stereo not drawn),90.2%
6,CCOc1cc(C2C(C(=O)c3ccco3)=C(O)C(=O)N2Cc2ccccc2)ccc1O (stereo not drawn),104%
7,O=C(CSc1ccc(C(F)(F)F)cc1[N+](=O)[O-])NCCOc1ccccc1,87.7% (active)
8,COc1ccc(CCNC(=O)/C(C#N)=C2\N=C(NC(=O)c3cccs3)c3ccccc32)cc1,81.2% (active)
9,O=C(COC(=O)CCc1c[nH]c2ccccc12)Nc1cccc(Cl)c1,102%
10,Cc1ccc(NC(=O)COc2coc(CN3CCc4ccccc4C3)cc2=O)cc1Cl,85.8% (active)
11,CCCCOC(=O)NCN1C(=O)C2C3C=CC(C3)C2C1=O (stereo not drawn),110%
12,CN(C)c1ccc(CSc2ccccc2)cc1,-6.16% (active)
13,O=C(c1ccco1)N1CCN(Cc2cccc(C(F)(F)F)c2)CC1,107%
14,Cc1cc(Nc2ccc(C)c(C)c2)n2ncnc2n1,95%
15,COc1ccc(C(CNC(=O)CSc2ccccc2)N2CCOCC2)cc1 (stereo not drawn),100%
16,Cc1ccc(-c2ccc(C3=CC(=O)CC(C)(C)C3=O)cc2)cc1,97.6%
17,O=C(Cc1cccs1)Nc1nnc(C2CC2)s1,125%
18,CCOC(=O)C(=Cc1ccccc1)C(=O)c1ccccc1,106%
19,Cc1ccc(S(=O)(=O)NCCNC(C)c2ccc(Br)cc2)cc1 (stereo not drawn),-19.8% (active)
20,Cc1ccc(-c2ccc(CN3C(C)C(=O)N(Cc4cn(CCC5OCCCO5)nn4)CCS3(=O)=O)cc2)cc1 (stereo not drawn),104%
21,Cc1cccc(NC(=O)CSCC(=O)Nc2nnc(C3CC3)s2)c1,105%
22,O=C(CSc1ncn[nH]1)Nc1nc2c(F)c(F)c(F)cc2s1,94%

row,Structure (SMILES),binding (percent of control)
1,O=C(CSc1ccc(-c2ccccn2)nn1)Nc1ccccc1,101%
2,CCC(C(=O)N1CCOCC1)n1c(C(=O)OC)cc2occc21 (stereo not drawn),99.3%
3,c1ccc(CNCc2ccc(CNCc3ccccc3)cc2)cc1,102%
4,COc1ccc(NC(=O)C2CCC(CNC(=O)[C@@H]3Cc4ccccc4CN3)CC2)cc1 (stereo partly drawn),104%
5,CC(C)C1CCN(C(=O)C2CCC(=O)N(C3CCCCCC3)C2)CC1 (stereo not drawn),101%
6,COc1cccc(/C=N/NC(=O)C(=O)N2CCCC2)c1,102%
7,C=CCn1nc(C(=O)OCC)cc1-c1sc(NC(=O)c2ccccc2)nc1C,102%
8,CO/N=C(\C(=O)N[C@@H]1C(=O)N2C(C(=O)O)=C(COC(C)=O)CS[C@H]12)c1csc(N)n1 (stereo in doubt),100% and 106%
9,O=S(=O)(c1ccccc1)c1nc(-c2ccccc2F)oc1NCc1cccnc1,91.8% (active)
10,COc1ccc(NC(=O)CN(C)C(=O)c2cc(-c3ccc(C)o3)nc3ccccc23)cc1,96.9%
11,COc1ccc(NC(=O)CSc2ncnc3[nH]ncc23)cc1,106%
12,CC1(C)CN(Cc2cccnc2)C(=O)[C@H]1CC(=O)Nc1ccc(Br)cc1,96.8%
13,O=C(O)c1ccccc1CSc1nc2ccccc2s1,116%
14,O=C(c1ccc(N2CCCC2=O)cc1)N1CCN(c2ccc(C(F)(F)F)cc2[N+](=O)[O-])CC1,99%
15,CCOC(=O)c1c(S(=O)(=O)NCC(=O)Nc2ccc(C)cc2)c(C)n(C)c1C,97.8%
16,COC(=O)c1sccc1NC(=O)c1cc(OC)c(OC)c(OC)c1,81.8%
17,CNC(=O)C1CN(C(=O)c2cccc(S(=O)(=O)N3CCc4ccccc43)c2)c2ccccc2O1 (stereo not drawn),103%
18,COc1ccc(-c2noc(CCC(=O)N3CCN(c4cccc(C)c4)CC3)n2)cc1,98.6%
19,COc1ccc(C(C)(C)C)cc1NC(=O)CN(C)C1=NS(=O)(=O)c2ccccc21,104%
20,Cc1ccc(/C=N/NC(=O)c2cc3ccccc3cc2O)o1,111%
21,COC(=O)c1ccc(CNC(=O)C2CCC(=O)N(Cc3cccc(F)c3)C2)cc1 (stereo not drawn),97%
22,O=c1c2[nH]c3ccc(Cl)cc3c2ncn1Cc1ccccn1,51% (active)

row,Structure (SMILES),binding (percent of control)
1,O=C(CSc1ccccn1)N1CCN(S(=O)(=O)c2ccc(Cl)cc2)CC1,96.2%
2,CNC(=O)c1ccc(CN(C)C(=O)c2cc(C3CC3)nc3c2cnn3C(C)C)cc1,105%
3,Cc1cnc(NC(=O)CSc2nnc(C)s2)s1,101%
4,O=C(O)c1ccc(NN=CC2=C(N3CCOCC3)/C(=C/c3ccccc3)CC2)cc1,109%
5,O=C(N/N=C/c1ccc([N+](=O)[O-])cc1)C(=O)N1CCCC1,-16.9% (active)
6,Cc1nnc(SCC(=O)Nn2cnnc2)s1,89.8% (active)
7,O=[N+]([O-])c1ccc(N=NNc2ccc([N+](=O)[O-])cc2)cc1,44.4% (active)
8,COc1ccc(CN2C(=O)C(CC(=O)NC3CCCCC3)CC(C(=O)N3CCOCC3)=C2C)cc1 (stereo not drawn),102%
9,Fc1ccccc1/C=N/n1c(-c2cccnc2)n[nH]c1=S,104%
10,C=CCOc1cccc(C2C(C(=O)c3ccc(C)o3)=C(O)C(=O)N2CCN2CCOCC2)c1 (stereo not drawn),102%
11,COc1cccc(NC(=O)CN(C)C(=O)c2ccccc2CCc2ccccc2)c1,108%
12,COCCCN1C(=O)C(CC(=O)NCc2cccs2)CC(C(=O)N2CCOCC2)=C1C (stereo not drawn),99.9%
13,CC(C)CCOc1ccc(C(=O)Nc2cc(S(=O)(=O)N3CCOCC3)ccc2N2CCOCC2)cc1,102%
14,CCOC(=O)c1sc(NC(=O)c2sc(C)nc2C)nc1C,96.7%
15,Cc1ccc(NC(=O)Cn2c(C)csc2=O)cc1,92.9%
16,COc1ccc(-c2nc(CS(=O)CC(=O)NCc3ccccc3)c(C)o2)cc1OC (stereo not drawn),97.4%
17,Cc1ccnc(SC2CC(=O)N(c3ccccc3)C2=O)n1 (stereo not drawn),95.7%
18,O=C(CCN1CCCCC1)Nc1ccc(F)c(F)c1,94.7%
19,CCCCCC(=O)N1C[C@H](O)[C@@H](n2cc(COC(=O)c3ccccc3)nn2)C[C@@H]1c1ccc(C)cc1,102%
20,COc1ccccc1C(=O)NC(=S)Nc1ccc(N2CCOCC2)cc1,101%
21,Cc1ccccc1C#CC1=CC(=O)CC(C)(C)C1,97.5%
22,COc1cc(/C=C2\SC(=S)N(Nc3ncc(C(F)(F)F)cc3Cl)C2=O)cc(OC)c1OC,87.8% (active)

row,Structure (SMILES),binding (percent of control)
1,C[C@H]1CN([C@@H](C)CO)C(=O)CCCn2nncc2CO[C@@H]1CN(C)Cc1ccc(Oc2ccccc2)cc1,101%
2,Clc1cccc(N=C2NN=C(c3ccc4c(c3)OCCO4)CS2)c1,97.3%
3,CSc1ncc(Cl)c(C(=O)Nc2cc(C)ccc2C)n1,95%
4,COc1ccc(N2CCN(c3ccc([N+](=O)[O-])nc3)CC2)cc1,77.8%
5,COc1ccc(-n2cc(CN(C)Cc3n[nH]c(=O)[nH]3)c(-c3cccc(F)c3)n2)cc1,103%
6,CCCC(C(=O)N1CCOCC1)N1C(=O)C2C3C=CC(C3)C2C1=O (stereo not drawn),-12.4% (active)
7,C#Cc1cc(N2CCN(C(=O)c3ccoc3)CC2)n2nc(-c3cccc(Cl)c3)cc2n1,96%
8,CC(CNS(=O)(=O)c1ccc(Br)cc1)CN(C)C (stereo not drawn),102%
9,COc1ccc(-c2nn(-c3ccccc3)cc2/C=C2/SC(=S)N(CCCC(=O)O)C2=O)c(C)c1,104%
10,COc1cccc(-c2nc(CS(=O)CC(=O)NCc3ccc(F)cc3)c(C)o2)c1 (stereo not drawn),93.3%
11,Cc1cc2cc(CNC(=O)c3cccs3)ccc2[nH]1,80.6% (active)
12,O=C(CCCN1C(=O)C(c2ccccc2)Oc2cccnc21)Nc1ccccc1Br (stereo not drawn),105%
13,NC(=S)NN=Cc1ccc(OC(=O)COc2cc(Cl)c(Cl)cc2Cl)cn1,102%
14,CCCCCCCCC(=O)NCCOc1ccccc1,96.9%
15,Cc1ccc(CCNC(=O)CN2C(=O)CSc3ccc(S(=O)(=O)N4CCOCC4)cc32)cc1,100%
16,CC(=O)Nc1ccc(NC(=O)CSc2ncnc3c2cnn3Cc2ccccc2)cc1,76.2% (active)
17,CCN(CC)C(=O)C1=C(C)N(Cc2ccccc2)C(=O)C(CC(=O)NC(c2ccccc2)c2ccccc2)C1 (stereo not drawn),107%
18,O=C(c1ccc(CSc2ccccc2)cc1)N1CCCCCC1,105%
19,C=CC1=C(C(=O)O)N2C(=O)[C@@H](NC(=O)/C(=N\OCC(=O)O)c3csc(N)n3)[C@H]2SC1,71% (active)
20,Cc1cccc(N2CCN(S(=O)(=O)c3ccc(-c4cc(C)no4)s3)CC2C)c1 (stereo not drawn),96.5%
21,COc1ccc(NC(=O)Cn2nnc(C(=O)NCCc3ccc(OC)c(OC)c3)c2N)cc1,103%
22,O=C(Nc1cccnc1Cl)c1cc(-c2ccccc2O)on1,92.4%
